# Publication PMC7862700, “An all-to-all approach to the identification of sequence-specific readers for epigenetic DNA modifications on cytosine”
# Tests used:
# Assay in all cases: DAPPL (digital affinity profiling via proximity ligation, sequencing); 10 mM Tris-HCl pH 7.5, 50 mM NaCl, 1 mM DTT, 4% glycerol, room temperature, 30 min; GST-TFs on glutathione beads, 16-mer random dsDNA library, 0.1% formaldehyde crosslink after washing; high values mean tight binding
# FLI1 = target: T1, FLI1 (Homo sapiens, UniProt Q01543 1-452); conditions: protein: recombinant; tags: N-terminal GST; dsDNA, one strand shown
# T1 sequence: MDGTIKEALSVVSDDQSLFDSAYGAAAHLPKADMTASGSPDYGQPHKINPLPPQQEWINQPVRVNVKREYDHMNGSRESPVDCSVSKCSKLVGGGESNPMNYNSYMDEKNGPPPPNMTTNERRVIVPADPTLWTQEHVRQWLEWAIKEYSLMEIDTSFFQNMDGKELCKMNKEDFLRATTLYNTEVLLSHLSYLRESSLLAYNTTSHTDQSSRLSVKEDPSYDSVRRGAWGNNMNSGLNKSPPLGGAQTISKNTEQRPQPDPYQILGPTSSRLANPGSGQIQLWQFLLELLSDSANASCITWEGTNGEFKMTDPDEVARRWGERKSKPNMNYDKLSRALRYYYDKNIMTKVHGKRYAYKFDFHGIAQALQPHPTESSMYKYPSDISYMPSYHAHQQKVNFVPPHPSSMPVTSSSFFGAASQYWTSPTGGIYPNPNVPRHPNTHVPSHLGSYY
# Procedure, shortened: (§1)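 A tag-only sample was pooled with DNA-barcoded human transcription factors that had been expressed in yeast as GST fusions and captured on glutathione beads. The pools were incubated for 30 min at room temperature with 200 nmole of a random double-stranded 16-mer DNA library in Tris/NaCl/DTT/glycerol buffer, then washed, crosslinked with 0.1% formaldehyde, proximity-ligated (BsaI/T4 ligase, 1 h, 37 °C), PCR-amplified and sequenced on an Illumina NextSeq500. Binding signal is each hexamer's read frequency for a factor divided by its frequency for the tag-only sample.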
# ELK1 = target: T2, ELK1 (Homo sapiens, UniProt P19419 1-428); conditions: protein: recombinant; tags: N-terminal GST; dsDNA, one strand shown
# T2 sequence: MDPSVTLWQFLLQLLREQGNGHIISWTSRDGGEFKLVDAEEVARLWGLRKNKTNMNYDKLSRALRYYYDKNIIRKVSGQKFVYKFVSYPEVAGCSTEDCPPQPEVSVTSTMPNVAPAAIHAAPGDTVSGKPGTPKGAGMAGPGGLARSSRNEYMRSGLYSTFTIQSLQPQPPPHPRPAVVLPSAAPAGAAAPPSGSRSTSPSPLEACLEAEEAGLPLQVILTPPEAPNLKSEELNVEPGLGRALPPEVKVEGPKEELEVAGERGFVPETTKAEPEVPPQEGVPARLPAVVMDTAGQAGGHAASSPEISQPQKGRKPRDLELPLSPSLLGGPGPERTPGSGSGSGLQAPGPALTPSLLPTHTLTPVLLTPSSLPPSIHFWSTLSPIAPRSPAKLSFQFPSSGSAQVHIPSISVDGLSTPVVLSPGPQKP
# Procedure, shortened: as §1
# GABPA = target: T3, GABPA (Homo sapiens, UniProt Q06546 1-454); conditions: protein: recombinant; tags: N-terminal GST; dsDNA, one strand shown
# T3 sequence: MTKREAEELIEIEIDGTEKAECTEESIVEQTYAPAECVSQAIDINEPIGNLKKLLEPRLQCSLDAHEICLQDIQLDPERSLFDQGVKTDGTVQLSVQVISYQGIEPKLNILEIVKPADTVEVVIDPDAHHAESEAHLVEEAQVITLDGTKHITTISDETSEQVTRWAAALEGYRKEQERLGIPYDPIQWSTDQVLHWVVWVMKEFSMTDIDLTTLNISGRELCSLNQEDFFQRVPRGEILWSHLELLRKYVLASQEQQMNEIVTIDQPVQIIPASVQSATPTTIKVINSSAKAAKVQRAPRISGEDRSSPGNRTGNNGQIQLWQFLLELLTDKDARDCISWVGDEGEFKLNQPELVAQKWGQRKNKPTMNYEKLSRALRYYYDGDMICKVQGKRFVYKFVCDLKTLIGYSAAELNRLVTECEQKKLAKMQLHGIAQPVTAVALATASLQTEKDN
# Procedure, shortened: as §1
# ERG = target: T4, ERG (Homo sapiens, UniProt P11308 1-479); conditions: protein: recombinant; tags: N-terminal GST; dsDNA, one strand shown
# T4 sequence: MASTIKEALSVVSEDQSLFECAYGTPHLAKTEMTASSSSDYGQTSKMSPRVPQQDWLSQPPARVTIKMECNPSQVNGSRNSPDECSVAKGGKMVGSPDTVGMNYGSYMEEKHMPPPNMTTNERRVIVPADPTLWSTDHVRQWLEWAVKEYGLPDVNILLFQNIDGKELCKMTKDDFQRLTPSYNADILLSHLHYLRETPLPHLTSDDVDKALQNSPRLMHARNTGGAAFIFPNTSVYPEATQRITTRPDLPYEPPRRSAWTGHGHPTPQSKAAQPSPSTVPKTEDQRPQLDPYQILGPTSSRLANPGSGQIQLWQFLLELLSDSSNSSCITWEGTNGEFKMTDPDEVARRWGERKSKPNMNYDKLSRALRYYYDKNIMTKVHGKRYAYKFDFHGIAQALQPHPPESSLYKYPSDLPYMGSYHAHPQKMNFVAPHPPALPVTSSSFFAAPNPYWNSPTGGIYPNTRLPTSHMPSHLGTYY
# Procedure, shortened: as §1
# ELF1 = ELF1 (Homo sapiens, UniProt P32519 1-619); conditions: protein: recombinant; tags: N-terminal GST; dsDNA, one strand shown
# Procedure, shortened: as §1
# EHF = target: T5, EHF (Homo sapiens, UniProt Q9NZC4 1-300); conditions: protein: recombinant; tags: N-terminal GST; dsDNA, one strand shown
# T5 sequence: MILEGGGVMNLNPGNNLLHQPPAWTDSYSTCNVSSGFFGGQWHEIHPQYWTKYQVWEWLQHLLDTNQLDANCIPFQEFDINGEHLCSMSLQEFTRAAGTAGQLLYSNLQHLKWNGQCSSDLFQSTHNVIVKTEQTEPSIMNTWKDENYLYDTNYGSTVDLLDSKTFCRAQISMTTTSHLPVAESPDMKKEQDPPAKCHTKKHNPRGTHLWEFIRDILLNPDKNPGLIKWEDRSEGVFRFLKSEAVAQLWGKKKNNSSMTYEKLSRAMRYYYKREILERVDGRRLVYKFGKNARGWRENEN
# Procedure, shortened: as §1
# SPI1 = SPI1 (Homo sapiens, UniProt P17947 1-270); conditions: protein: recombinant; tags: N-terminal GST; dsDNA, one strand shown
# Procedure, shortened: as §1
# SPIB = SPIB (Homo sapiens, UniProt Q01892 1-262); conditions: protein: recombinant; tags: N-terminal GST; dsDNA, one strand shown
# Procedure, shortened: as §1
# ELK3 = target: T6, ELK3 (Homo sapiens, UniProt P41970 1-407); conditions: protein: recombinant; tags: N-terminal GST; dsDNA, one strand shown
# T6 sequence: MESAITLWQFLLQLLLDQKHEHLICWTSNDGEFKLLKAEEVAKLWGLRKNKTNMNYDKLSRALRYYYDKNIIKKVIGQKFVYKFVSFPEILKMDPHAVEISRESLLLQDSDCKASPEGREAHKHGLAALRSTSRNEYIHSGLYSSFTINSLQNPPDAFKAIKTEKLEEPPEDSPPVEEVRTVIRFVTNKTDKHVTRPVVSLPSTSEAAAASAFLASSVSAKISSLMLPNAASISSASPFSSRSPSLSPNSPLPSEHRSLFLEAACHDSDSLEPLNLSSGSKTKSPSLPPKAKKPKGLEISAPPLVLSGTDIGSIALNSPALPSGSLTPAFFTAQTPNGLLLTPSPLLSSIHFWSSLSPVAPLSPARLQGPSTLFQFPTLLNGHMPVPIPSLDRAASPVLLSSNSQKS
# Procedure, shortened: as §1
# FEV = target: T7, FEV (Homo sapiens, UniProt Q99581 1-238); conditions: protein: recombinant; tags: N-terminal GST; dsDNA, one strand shown
# T7 sequence: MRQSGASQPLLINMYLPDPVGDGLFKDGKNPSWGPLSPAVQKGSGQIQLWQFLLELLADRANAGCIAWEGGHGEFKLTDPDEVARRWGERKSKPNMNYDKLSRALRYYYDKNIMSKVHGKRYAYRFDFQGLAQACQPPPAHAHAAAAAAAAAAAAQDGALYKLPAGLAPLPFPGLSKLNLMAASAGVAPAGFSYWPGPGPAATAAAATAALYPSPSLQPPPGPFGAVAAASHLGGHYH
# Procedure, shortened: as §1
# ETV5 = ETV5 (Homo sapiens, UniProt P41161 1-510); conditions: protein: recombinant; tags: N-terminal GST; dsDNA, one strand shown
# Procedure, shortened: as §1
# HSF1 = HSF1 (Homo sapiens, UniProt Q00613 1-529); conditions: protein: recombinant; tags: N-terminal GST; chain copies: 3; dsDNA, one strand shown
# Procedure, shortened: as §1
# ELF4 = ELF4 (Homo sapiens, UniProt Q99607 1-663); conditions: protein: recombinant; tags: N-terminal GST; dsDNA, one strand shown
# Procedure, shortened: as §1
# ELK4 = target: T8, ELK4 (Homo sapiens, UniProt P28324-2 1-405); conditions: protein: recombinant; tags: N-terminal GST; dsDNA, one strand shown
# T8 sequence: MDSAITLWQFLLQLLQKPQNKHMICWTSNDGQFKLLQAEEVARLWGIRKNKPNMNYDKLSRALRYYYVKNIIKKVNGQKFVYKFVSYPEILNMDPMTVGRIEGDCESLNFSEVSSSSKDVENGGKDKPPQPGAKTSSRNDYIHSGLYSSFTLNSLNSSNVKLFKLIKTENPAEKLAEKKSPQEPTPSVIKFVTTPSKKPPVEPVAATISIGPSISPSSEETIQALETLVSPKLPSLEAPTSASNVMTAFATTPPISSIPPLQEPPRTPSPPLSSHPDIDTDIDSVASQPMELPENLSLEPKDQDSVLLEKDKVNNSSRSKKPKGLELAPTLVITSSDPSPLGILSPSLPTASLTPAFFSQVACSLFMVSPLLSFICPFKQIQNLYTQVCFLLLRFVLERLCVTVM
# Procedure, shortened: as §1
# ELF3 = target: T9, ELF3 (Homo sapiens, UniProt P78545 1-371); conditions: protein: recombinant; tags: N-terminal GST; dsDNA, one strand shown
# T9 sequence: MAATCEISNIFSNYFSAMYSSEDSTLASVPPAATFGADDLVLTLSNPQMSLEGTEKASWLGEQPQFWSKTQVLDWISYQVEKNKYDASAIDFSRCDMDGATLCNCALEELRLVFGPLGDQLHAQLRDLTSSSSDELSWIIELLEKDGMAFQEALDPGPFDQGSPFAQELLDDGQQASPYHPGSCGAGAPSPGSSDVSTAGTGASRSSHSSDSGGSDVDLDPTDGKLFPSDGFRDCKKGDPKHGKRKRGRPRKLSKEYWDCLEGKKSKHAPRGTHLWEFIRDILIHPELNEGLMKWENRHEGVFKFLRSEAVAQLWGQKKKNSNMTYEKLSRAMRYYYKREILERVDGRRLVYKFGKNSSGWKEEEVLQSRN
# Procedure, shortened: as §1
# CRX = CRX (Homo sapiens, UniProt O43186 1-299); conditions: protein: recombinant; tags: N-terminal GST; dsDNA, one strand shown
# Procedure, shortened: as §1
# ETV1 = ETV1 (Homo sapiens, UniProt P50549 1-477); conditions: protein: recombinant; tags: N-terminal GST; dsDNA, one strand shown
# Procedure, shortened: as §1
# Chain of ETV5 (P41161 whole entry): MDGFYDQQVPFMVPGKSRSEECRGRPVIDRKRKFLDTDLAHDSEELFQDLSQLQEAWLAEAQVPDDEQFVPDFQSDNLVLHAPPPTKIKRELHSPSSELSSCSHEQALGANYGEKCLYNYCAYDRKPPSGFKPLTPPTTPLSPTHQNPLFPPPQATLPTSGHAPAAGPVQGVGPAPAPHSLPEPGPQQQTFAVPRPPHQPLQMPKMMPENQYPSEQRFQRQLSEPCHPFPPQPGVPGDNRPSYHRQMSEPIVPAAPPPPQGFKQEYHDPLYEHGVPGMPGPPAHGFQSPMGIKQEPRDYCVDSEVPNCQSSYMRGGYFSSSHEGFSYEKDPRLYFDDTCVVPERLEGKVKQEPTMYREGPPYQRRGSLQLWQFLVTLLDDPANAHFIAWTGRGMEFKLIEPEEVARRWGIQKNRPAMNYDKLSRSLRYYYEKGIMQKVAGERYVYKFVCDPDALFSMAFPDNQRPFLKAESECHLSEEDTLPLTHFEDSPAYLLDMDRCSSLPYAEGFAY
# Chain of ETV1 (P50549 whole entry): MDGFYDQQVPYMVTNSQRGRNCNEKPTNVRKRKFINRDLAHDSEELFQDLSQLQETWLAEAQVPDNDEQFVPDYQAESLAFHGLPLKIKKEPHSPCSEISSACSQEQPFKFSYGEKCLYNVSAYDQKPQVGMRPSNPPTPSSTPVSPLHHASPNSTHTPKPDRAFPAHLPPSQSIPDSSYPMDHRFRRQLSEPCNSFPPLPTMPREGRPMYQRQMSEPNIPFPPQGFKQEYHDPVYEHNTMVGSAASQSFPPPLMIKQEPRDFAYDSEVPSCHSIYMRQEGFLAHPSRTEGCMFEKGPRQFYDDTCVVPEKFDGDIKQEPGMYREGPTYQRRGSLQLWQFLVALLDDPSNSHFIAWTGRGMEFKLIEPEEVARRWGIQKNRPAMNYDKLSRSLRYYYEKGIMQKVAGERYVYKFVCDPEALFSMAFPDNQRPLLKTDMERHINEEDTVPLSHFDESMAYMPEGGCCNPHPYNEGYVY
# Chain of CRX (O43186 whole entry): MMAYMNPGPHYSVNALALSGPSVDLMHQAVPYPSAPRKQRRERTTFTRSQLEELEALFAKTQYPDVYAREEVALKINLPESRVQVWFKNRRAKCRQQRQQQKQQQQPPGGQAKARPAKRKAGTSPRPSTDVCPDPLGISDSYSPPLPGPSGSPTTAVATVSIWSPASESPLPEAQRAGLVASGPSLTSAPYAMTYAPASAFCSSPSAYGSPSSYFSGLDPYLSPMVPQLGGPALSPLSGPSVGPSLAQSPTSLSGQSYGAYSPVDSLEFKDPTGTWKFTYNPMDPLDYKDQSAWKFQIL
# Chain of HSF1 (Q00613 whole entry): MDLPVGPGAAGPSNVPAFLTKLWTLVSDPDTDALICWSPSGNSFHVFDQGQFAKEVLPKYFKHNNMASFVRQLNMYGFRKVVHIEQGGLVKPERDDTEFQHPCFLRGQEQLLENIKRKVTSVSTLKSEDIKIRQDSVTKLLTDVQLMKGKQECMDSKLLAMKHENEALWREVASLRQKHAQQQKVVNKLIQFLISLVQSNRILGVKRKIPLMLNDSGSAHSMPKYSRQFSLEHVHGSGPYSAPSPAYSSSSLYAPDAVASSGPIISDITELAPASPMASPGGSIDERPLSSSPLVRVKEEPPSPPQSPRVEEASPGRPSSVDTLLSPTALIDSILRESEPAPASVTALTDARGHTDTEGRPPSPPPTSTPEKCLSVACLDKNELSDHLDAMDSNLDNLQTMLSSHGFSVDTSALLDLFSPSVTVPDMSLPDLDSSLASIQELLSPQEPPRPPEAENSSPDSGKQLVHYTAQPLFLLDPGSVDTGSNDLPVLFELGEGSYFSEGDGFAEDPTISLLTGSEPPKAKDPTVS
# Chain of ELF4 (Q99607 whole entry): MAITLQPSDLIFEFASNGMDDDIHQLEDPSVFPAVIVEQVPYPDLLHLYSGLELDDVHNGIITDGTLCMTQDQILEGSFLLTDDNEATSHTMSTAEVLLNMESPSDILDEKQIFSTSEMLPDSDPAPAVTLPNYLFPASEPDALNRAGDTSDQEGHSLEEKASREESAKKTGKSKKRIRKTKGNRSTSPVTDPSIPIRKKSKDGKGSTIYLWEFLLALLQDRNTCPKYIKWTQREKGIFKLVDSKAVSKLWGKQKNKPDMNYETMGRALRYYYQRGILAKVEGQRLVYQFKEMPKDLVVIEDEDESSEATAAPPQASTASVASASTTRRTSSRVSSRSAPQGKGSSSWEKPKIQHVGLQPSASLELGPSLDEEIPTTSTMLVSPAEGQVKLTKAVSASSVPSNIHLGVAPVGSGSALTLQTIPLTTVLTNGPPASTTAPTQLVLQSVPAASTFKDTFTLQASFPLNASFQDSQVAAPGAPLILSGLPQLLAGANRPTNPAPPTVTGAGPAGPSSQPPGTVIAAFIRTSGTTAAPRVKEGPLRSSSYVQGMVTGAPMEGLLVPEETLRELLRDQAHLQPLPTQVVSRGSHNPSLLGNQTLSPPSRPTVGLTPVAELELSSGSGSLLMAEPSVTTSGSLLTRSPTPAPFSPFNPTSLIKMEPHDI
# Chain of ELF1 (P32519 whole entry): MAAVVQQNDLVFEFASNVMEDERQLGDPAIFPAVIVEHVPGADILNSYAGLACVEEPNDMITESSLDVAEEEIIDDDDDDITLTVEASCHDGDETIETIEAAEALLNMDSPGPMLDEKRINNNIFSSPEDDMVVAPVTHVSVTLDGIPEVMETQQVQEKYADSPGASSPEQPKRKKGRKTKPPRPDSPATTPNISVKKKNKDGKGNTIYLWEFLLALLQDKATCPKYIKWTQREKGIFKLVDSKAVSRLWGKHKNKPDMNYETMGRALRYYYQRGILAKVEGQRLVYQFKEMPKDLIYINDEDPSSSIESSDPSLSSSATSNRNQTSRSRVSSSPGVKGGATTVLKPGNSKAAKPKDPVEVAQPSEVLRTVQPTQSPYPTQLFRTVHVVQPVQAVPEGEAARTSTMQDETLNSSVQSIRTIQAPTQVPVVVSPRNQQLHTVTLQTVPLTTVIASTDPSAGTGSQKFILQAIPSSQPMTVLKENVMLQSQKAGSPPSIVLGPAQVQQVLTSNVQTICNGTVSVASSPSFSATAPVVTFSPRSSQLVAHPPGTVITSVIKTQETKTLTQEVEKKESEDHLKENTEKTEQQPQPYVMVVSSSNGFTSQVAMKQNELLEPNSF
# Chain of SPIB (Q01892 whole entry): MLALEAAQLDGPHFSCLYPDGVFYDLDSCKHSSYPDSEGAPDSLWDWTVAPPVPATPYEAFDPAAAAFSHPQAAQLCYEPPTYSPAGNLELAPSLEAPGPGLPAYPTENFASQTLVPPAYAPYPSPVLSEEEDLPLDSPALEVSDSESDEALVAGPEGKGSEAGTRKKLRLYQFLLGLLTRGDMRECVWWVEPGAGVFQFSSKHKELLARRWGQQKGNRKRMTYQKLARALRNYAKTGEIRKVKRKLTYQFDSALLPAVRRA
sequence,measurement,setting,value
TACACG,binding signal,FLI1,"1.13 fold enrichment (6-mer frequency, TF over GST control)"
same,binding signal,ELK1,"1.11 fold enrichment (6-mer frequency, TF over GST control)"
same,binding signal,GABPA,"1.19 fold enrichment (6-mer frequency, TF over GST control)"
same,binding signal,ERG,"1.1 fold enrichment (6-mer frequency, TF over GST control)"
same,binding signal,ELF1,"1.16 fold enrichment (6-mer frequency, TF over GST control)"
same,binding signal,EHF,"1.1 fold enrichment (6-mer frequency, TF over GST control)"
same,binding signal,SPI1,"1.07 fold enrichment (6-mer frequency, TF over GST control)"
same,binding signal,SPIB,"1.16 fold enrichment (6-mer frequency, TF over GST control)"
same,binding signal,ELK3,"1.19 fold enrichment (6-mer frequency, TF over GST control)"
same,binding signal,FEV,"1.12 fold enrichment (6-mer frequency, TF over GST control)"
same,binding signal,ETV5,"1.22 fold enrichment (6-mer frequency, TF over GST control)"
same,binding signal,HSF1,"1.04 fold enrichment (6-mer frequency, TF over GST control)"
same,binding signal,ELF4,"1.14 fold enrichment (6-mer frequency, TF over GST control)"
same,binding signal,ELK4,"1.21 fold enrichment (6-mer frequency, TF over GST control)"
same,binding signal,ELF3,"1.15 fold enrichment (6-mer frequency, TF over GST control)"
same,binding signal,CRX,"1.1 fold enrichment (6-mer frequency, TF over GST control)"
same,binding signal,ETV1,"1.16 fold enrichment (6-mer frequency, TF over GST control)"
